# High-throughput results (PubChem)
# The list is not random: actives were taken first. Their share in the collection is about 11%.
# HP1b binding inh = HP1-beta chromodomain-methylated histone interaction inhibition; P83916; AlphaScreen HP1-beta / biotin-H3K9me3 peptide binding; Potency, µM (top dose mostly 114 µM), for inactives: at the top dose activity change, negative = inhibition, actives largely listed as inhibitors; 390,000 compounds, 0.56% hits; note: potency is the fitted concentration of half-maximal effect; nearly all actives have a fitted effect of over 70% in size
# Target sequence (P83916 whole entry, looked up): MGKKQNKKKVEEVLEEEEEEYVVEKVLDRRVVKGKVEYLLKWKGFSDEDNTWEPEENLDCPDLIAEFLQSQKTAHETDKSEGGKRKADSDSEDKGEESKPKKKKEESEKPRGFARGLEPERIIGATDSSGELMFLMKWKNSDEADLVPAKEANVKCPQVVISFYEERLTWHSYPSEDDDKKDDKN
#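 HP1-beta protein (50 nM final) preincubated 30 min at room temperature with biotinylated H3(1-18)K9me3 peptide (50 nM) in PBS pH 7.4, 0.01% Tween-20, then compound added for 30 min. AlphaScreen streptavidin donor/nickel chelate acceptor beads (10 ug/mL final), 30 min dark, luminescence read.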
# JMJD2A Tudor inh = blocks the human JMJD2A Tudor domain | O75164 | AlphaScreen JMJD2A-Tudor / H3K4me3 peptide binding | Potency, µM (highest dose often 114 µM), for the others: at the highest dose activity change, negative = inhibition, most hits filed as inhibitors | 390,000 compounds, 4.4% hits; note: potency is the fitted concentration of half-maximal effect; % is set by controls: 0 for no effect and ±100 for the full control effect; nearly all actives have a fitted effect of over 50% in size
# BAZ2B inh = inhibitors of human BAZ2B bromodomain | AlphaScreen BAZ2B-H3K14Ac peptide displacement | Potency, µM (highest dose often 114 µM), for inactives: at the top dose activity change, negative = inhibition, usual class: inhibitors | 360,000 compounds, 4.4% hits | AID 504333; note: potency is the fitted concentration of half-maximal effect; % is set by controls: 0 for no effect and ±100 for the full control effect; nearly all actives have a fitted effect of over 60% in size
#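 Inhibition is scored as reduced AlphaScreen emission. The BAZ2B/b-H3(5-23)K14Ac complex (50 nM each) in PBS pH 7.4, 0.01% Tween-20 meets compound (up to 110 uM) for 30 min at RT before bead addition.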
# PI5P4K alpha inh = inhibitors of human PI5P4K alpha; PI5P4Kalpha enzyme, ADP-Glo luminescence, 60 min; active compounds read low; 330,000 compounds, 1.2% hits; P48426; max response, %; active = max response of -50% or lower; inconclusive = between -30% and -50%; inactive = -30% or higher; note: value at the top dose of about 77 µM; % is set by controls: 0 for no effect and ±100 for the full control effect
#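 Luminescence from ADP-Glo served as readout of PI5P4Kalpha activity in a qHTS format. Reaction: enzyme, substrate, compound, ATP at 5 microM final, 60 min at RT.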
# L3MBTL1 inh = inhibitors of human L3MBTL1; 230,000 compounds, 0.66% hits; Potency, µM (series often up to 57.1 µM), inactives show at the highest dose activity, negative = inhibition, hits mostly inhibitors; Q9Y468; AlphaScreen L3MBTL1–H3K9me1 peptide binding; note: potency is the fitted concentration of half-maximal effect; % is set by controls: 0 for no effect and ±100 for the full control effect; nearly all actives have a fitted effect of over 60% in size
#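 First, the protein-peptide complex forms for 30 min at room temperature (L3MBTL1 50 nM, biotinylated H3K9me1 peptide 75 nM). Next, compounds are pin-transferred and incubated 30 min. Finally, AlphaScreen beads are added and read after 30 min.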
# G9a block = inhibitors of human histone lysine methyltransferase G9a; G9a H3K9 monomethylation, AlphaScreen, 2 h; Potency, µM (highest dose often 102 µM), for the others: at the highest dose activity, negative = inhibition, actives largely listed as inhibitors; 350,000 compounds, 8.8% hits; AID 504332; note: potency is the fitted concentration of half-maximal effect; % is set by controls: 0 for no effect and ±100 for the full control effect; nearly all actives have a fitted effect of over 75% in size
# Target sequence (Q96KQ7 913-1193 limits assumed): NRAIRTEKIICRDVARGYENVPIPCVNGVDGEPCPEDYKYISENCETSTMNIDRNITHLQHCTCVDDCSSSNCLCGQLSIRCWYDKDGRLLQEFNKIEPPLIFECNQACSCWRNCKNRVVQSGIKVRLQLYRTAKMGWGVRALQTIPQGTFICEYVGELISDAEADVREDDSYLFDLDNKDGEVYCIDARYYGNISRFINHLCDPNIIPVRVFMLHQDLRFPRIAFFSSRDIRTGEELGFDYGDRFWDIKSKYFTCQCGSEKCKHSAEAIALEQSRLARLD
#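 AlphaScreen detection with an anti-monomethyl H3K9 antibody quantified product after a 2 h room-temperature reaction containing 500 nM biotinylated H3K9 peptide, 20 µM SAM and 20 nM enzyme, which had been preincubated 15 min with compound.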
# The depositor's hits bear a star; u = inconclusive; x = not tested or not shown; ! = repeats disagree; [ ] = dose if it differs, or a comment. Unless noted, calls come from the whole dose curve; as a rule, active = well fitted inhibition curve with a large enough effect; inconclusive = small, poorly fitted or top-dose-only effect; inactive = no such curve, though single readings can be large or run the other way.
SMILES,HP1b binding inh,JMJD2A Tudor inh,BAZ2B inh,PI5P4K alpha inh,L3MBTL1 inh,G9a block
O=C(NC(NC(=S)Nc1ccccc1C(=O)O)C(Cl)(Cl)Cl)c1ccco1 (stereo not given),-27.2%,79.4µM*,-1.7%,-20.6,8.4%,10µM*
Cc1ccccc1-c1noc(-c2nnn(-c3ccccc3C)c2N)n1,59.8%,-24.9%,-4.6%,x,x,-7.5%[59 µM]
Cc1cc(C)n(-c2nc(NCC(C)O)c3c4c(sc3n2)COC(C)(C)C4)n1 (stereo not given),20.3%,-20.4%,-3.7%,x,-2.8%,x
CCc1nc2nc(C)c(NS(=O)(=O)c3ccc(Br)s3)c(=O)n2[nH]1,78.3%,u,10.7%,2.9,x,50.1µM*
COC(=O)C1=C(C)NC(C)=C([N+](=O)[O-])[C@@H]1c1ccccc1C(F)(F)F,x,x,x,x,x,-35.0%[59 µM]
Cc1nn(S(=O)(=O)c2ccc(Br)cc2)c(C)c1S(=O)(=O)N1CCOCC1,37.8%,-10.3%,u,-8.8,x,39.8µM*
CCc1cccc(C)c1Nc1c(-c2ccc(N3CCOCC3)cc2)nc2ncccn12,u,39.8µM*,28.2µM*,x,x,10µM*
COc1ccc(-c2cc(C(=O)N3CCN(c4ncccn4)CC3)c3ccccc3n2)cc1OC,48.1%,-12.4%,-4.3%,-6.1,-11.8%,u
O=C(CCN1CCOCC1)c1ccc(Cl)cc1,-0.2%,u,-21.3%,2.4,-3.0%,11.2µM*
COc1cc([N+](=O)[O-])cc(/C=N/NC(=O)C(C)Nc2cccc3ccccc23)c1O (stereo not given),-28.8%,u,44.7µM*,-50.3*,-18.5%,44.7µM*
O=C(NC(=S)NNC(=O)[C@H]1C[C@@H]1c1ccccc1)c1cccc(F)c1,1.9%,-10.3%,0.5%,-11.4,4.6%,15.8µM*
Clc1ccccc1N=C1NN=C(c2cccs2)CS1,14.1%,-30.4%,x,4.6,x,89.1µM*
COc1ccc(/C(O)=C2/C(=O)C(=O)N(CCCC(=O)O)C2c2ccc(OC)cc2)cc1 (stereo not given),6.2%,44.7µM*,u,-3.9,0.1%,-18.8%
O=C(NC1=C(NC2CCS(=O)(=O)C2)C(=O)c2ccccc2C1=O)c1ccccc1 (stereo not given),1.0%,u,u,u,-1.9%,3.55µM*
CC(C)CC(=O)N1CCC(N(CCc2ccccc2)Cc2ccccc2)CC1,u,28.2µM*,50.1µM*,1.9,2.0%,22.4µM*
COc1ccc2c(c1)c(=O)c(C(=O)c1ccc(C)cc1)cn2Cc1ccccc1F,15.8%,-27.6%,-27.7%,x,x,-4.8%[59 µM]
O=C1Nc2ccccc2S/C1=C/c1cccs1,17.0%,-17.9%,-21.0%,0.9,x,2.2%
Cc1cccc(Nc2nc3ccccc3s2)c1C,2.7%,-27.4%,5.8%,12.3,-4.8%,12.3%[59 µM]
O=C(NCc1cccc(F)c1)c1cccc(NC(=O)c2nsc3ccccc23)c1,28.1%[57 µM],2.9%,2.4%,x,x,-1.2%[59 µM]
CCOC(=O)C1=C(C)N(c2ccc(C)cc2)C(=O)/C1=C\c1ccc(O)c(OC)c1,u,8.91µM*,44.7µM*,-6.1,-21.1%,x
Cc1cc(O)c(C(C)C)cc1Cl,x,x,x,x,x,-0.2%[59 µM]
COc1ccc(-c2ccc3ncnc(NCc4cccs4)c3c2)cc1,x,-21.3%,x,x,x,x
COc1ccccc1-n1c(CCn2nc(C)c(Br)c2C)n[nH]c1=S,3.7%,7.08µM*,-4.3%,-13.7,3.7%,1.12µM*
O=C(Oc1ccc(F)cc1)c1ccc2c(=O)n3c(nc2c1)CCC3,19.1%,-12.4%,-1.2%,-29.2,-9.5%,50.1µM*
O=C(CSc1nc2ccccc2[nH]1)c1ccc(Cl)s1,2.2%,-18.5%,-2.8%,-25.6,x,u
SMILES,HP1b binding inh,JMJD2A Tudor inh,BAZ2B inh,PI5P4K alpha inh,L3MBTL1 inh,G9a block
CC(C)(C)c1ccc(OCCCNC2CCCC2)cc1,-35.7%,20µM*,79.4µM*,-3.7,3.3%,11.2µM*
Cc1ccc(Nc2nc3ccccc3o2)cc1F,-3.4%,11.2µM*,16.5%,u,x,6.5%
O=C(CNC(=O)c1ccccc1Cl)OC(C(=O)Nc1cc(C(F)(F)F)ccc1Cl)c1ccccc1 (stereo not given),x,-21.2%,x,x,x,x
O=S(NCc1ccco1)C12CC3CC(CC(C3)C1)C2 (stereo not given),-2.4%,-35.0%,-1.3%,x,-3.0%,6.31µM*
C=CCN(CC=C)S(=O)(=O)c1ccc2nc(NC(=O)C3CCCO3)sc2c1 (stereo not given),8.6%,-25.3%,8.4%,-28.5,4.4%,1.26µM*
C#CCOCCOCCOCCNc1nc(N2CCN(C(=O)[C@H](Cc3ccc(O)cc3)n3cc(CCO)nn3)CC2)nc(N2CCN(C(=O)[C@H](Cc3ccc(O)cc3)n3cc(CCO)nn3)CC2)n1,x,x,u,x,1.1%,35.5µM*
CCOC(=O)CC1=NN(c2ccccc2)C(=O)/C1=C\c1ccc(N(C)C)cc1,u,10µM*,5.62µM*,1.2,-4.0%,4.47µM*
CC(C)Nc1nc(C#N)nc(Nc2ccccc2)n1,x,-15.9%,x,x,x,x
CC(C)(C)c1ccc(OCCSc2nc(-c3cccs3)nc3cc(=O)[nH]n23)cc1,33.3%,-9.4%,-11.8%,x,x,5.3%[59 µM]
COc1ccccc1CNC(=O)c1ccc(-c2nc(CN3CCc4ccccc43)c(C)o2)cc1,-3.1%[57 µM],u,-36.5%,x,x,u
CC(C)(C)OC(=O)NS(=O)(=O)Nc1ccccc1Br,-5.5%,35.5µM*,x,x,x,x
COC(=O)C(C)Sc1nnc2cc(C)c3cc(C)cc(C)c3n12 (stereo not given),29.7%,-17.9%,u,x,x,8.91µM*
CCN(c1ccccc1)S(=O)(=O)c1cc(C(=O)OC(C)C(=O)Nc2ccc3c(c2)OCCO3)ccc1C (stereo not given),-2.2%[57 µM],u,u,-27.4,-16.8%,39.8µM*
Cc1cc(Br)ccc1NC(=O)CCS(=O)(=O)c1cccc2nsnc12,20.8%,-21.8%,-21.1%,x,x,u
CC1(c2ccc(Cl)cc2)NC(=O)N(CC(=O)Nc2ccc(N3CCCCC3)cc2)C1=O (stereo not given),-23.5%,u,u,-9.4,-16.8%,50.1µM*
Cc1ccc(OCC(=O)N/N=C/c2ccc([N+](=O)[O-])o2)cc1,2.1%,-35.0%,4.3%,x,-1.1%,-46.8%[12.7 µM]
COc1ccc(OC)c(-n2c(-c3cccc(C)c3)n[nH]c2=S)c1,-23.9%,u,u,u,-3.7%,1.12µM*
O=C(NC(=S)Nc1ccc(S(=O)(=O)Nc2ccccc2)cc1)C1CC1,-3.9%,-21.3%,-31.1%,-6.4,-7.4%,14.1µM*
CCc1nn2cc(C(=O)c3cc(C)ccc3O)cnc2c1-c1ccc(F)cc1,15.1%,u,u,7.7,2.8%,44.7µM*
Cc1ccc2occ(-c3cc(-c4ccccc4)nc4c3COc3ccccc3-4)c(=O)c2c1,30.4%,-7.5%,-19.8%,x,x,17.9%[59 µM]
O=C(N/N=C/c1ccncc1)c1ccccn1,40.5%,0.0%,50.1µM*,-2.0,x,2µM*
CCC(=O)N1c2ccc(S(=O)(=O)CCC(=O)NC3CCCC3)cc2CC1C (stereo not given),22.9%,-0.3%,-9.6%,-1.1,9.2%,-12.3%[0.501 µM]
